# Measurements reported in PubChem BioAssay AID1745849 (National Center for Advancing Translational Sciences (NCATS), 2022).
# Among all 2,100 compounds or so, about 320 (15%) were called active. Roughly 52% stayed inconclusive and do not appear here. Calls follow the shape of the dose curve; as a rule, active = well fitted cell-killing curve with a large enough effect; inconclusive = small, poorly fitted or top-dose-only effect, or effect the other way; inactive = flat fitted curve, though single readings scatter. The list shows a part of the results.
# Experiment: Viability Counterscreen for CMV-Luciferase Assay of Inhibitors of ATXN expression; also: nearly all actives have a fitted effect of over 55% in size
# Details: HEK-293 CMV-luciferase cells viability, protease fluorescence, 24 h; activity change, negative = cytotoxicity: at the top concentration
# Method in brief: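 Fluorescence from cleaved Gly-Phe-AFC (25 uM final, 30 min, ex 405/em 540 nm) reported viability, and the luciferase signal of the same CMV-reporter HEK-293 wells was read 5 min after SteadyGlo addition. Dosing lasted 24 hr.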
# % is scaled to controls: 0 for no effect and ±100 for the full control effect; potency is read from the fitted curve at half-maximal effect.
SMILES,Potency,"activity change, negative = cytotoxicity"
CCOc1ccc(C(=O)Nc2ccc(Cc3ccncc3)cc2)cc1Br,,-12.6% [at 57.5 µM] (inactive)
c1ccc(-c2sc3ccccc3c2-c2ccc(OCCN3CCCC3)cc2)cc1,35.5 µM (active),
CCc1nc2c(OCCOc3ccc(F)cc3)cccn2c1N(C)C(=O)c1ccco1,,14.6% [at 57.5 µM] (inactive)
CCN(CC)CCC(c1ccc2c(c1)OCO2)c1c(OC)cc(OC)c2c(-c3ccccc3)cc(=O)oc12 (stereo not given),17.8 µM (active),
Cc1cc(/C=N/n2c(COc3ccccc3)nc3ccccc3c2=O)c(O)c([N+](=O)[O-])c1,12.6 µM (active),
NC(=S)n1[nH]c(-c2ccc([N+](=O)[O-])cc2)c(N=Nc2cccc(Cl)c2)c1=O,14.1 µM (active),
CC(C)CC(NC(=O)c1ccc(Cl)cc1)C(=O)OCC(=O)c1ccc2c(c1)NC(=O)CO2 (stereo not given),14.1 µM (active),
CC(C)(C)OC(=O)N1CCC(c2c(C(=O)NCC3CCN(C4CCCC4)C3)cnn2-c2cccc(Cl)c2)CC1 (stereo not given),,-29.1% (inactive)
CC1(C)COCN1S(=O)(=O)c1ccc(C(=O)Nc2nnc(-c3ccc(Cl)s3)o2)cc1,,-16.1% (inactive)
COc1cccc(-c2cc3nc(-c4ccccc4)cc(N4CCN(C(=O)c5ccoc5)CC4)n3n2)c1,,-24.5% (inactive)
CN(C)C(=O)c1cccc(-c2cnc3c(NC=O)cc(-c4ccc(F)cc4)cn23)c1,,-18.1% (inactive)
CC(C)(C)NCC(=Cc1ccccc1)C(=O)c1ccccc1,2.24 µM (active),
Cc1sc2cc3c(c(C(=O)c4ccccc4)[n+]2c1C)-c1cccc2cccc-3c12,10 µM (active),
COC(=O)c1ccsc1NC(=O)CN1CCN(Cc2ccc3c(c2)OCO3)CC1,,9.4% [at 57.5 µM] (inactive)
O=C(NN=C1CCCC1)c1cc(-c2ccc(F)cc2)nc2ccccc12,,15.3% [at 57.5 µM] (inactive)
CO[C@@]12[C@@H]3N[C@@H]3CN1C1=C(C(=O)C(N)=C(C)C1=O)[C@@H]2COC(N)=O,,22.6% (inactive)
COc1ccc(NS(=O)(=O)c2ccc(NC(=O)c3ccc(CN4CCOCC4)cc3)cc2)cc1,,-22.5% [at 57.5 µM] (inactive)
CN(C)CCCN(C(=O)CCc1ccccc1)c1nc2ccc(Br)cc2s1,22.4 µM (active),
CSc1sc(-c2nnc(SCC(=O)Nc3ccc(Cl)cc3)n2C)c2c1C=CCC2,,-1.3% (inactive)
CS(=O)(=O)Nc1cccc(NC(=O)c2cccc3c(-c4cccc(C(N)=O)c4)coc23)c1,17.8 µM (active),
Cn1c(=O)c2cc(NC(=O)Nc3cccnc3)ccc2n1Cc1ccc(Cl)cc1,,-16.4% [at 57.5 µM] (inactive)
Cn1cccc1/C=N/N1CCN(Cc2ccccc2Cl)CC1,,-9.25% [at 57.5 µM] (inactive)
O=c1c2c(nc3c(-c4ccc(Cl)cc4)c[nH]n13)CCC2,,-20.6% (inactive)
COc1ccc(CC(=O)N/N=C(\C)c2ccccn2)cc1,11.2 µM (active),

SMILES,Potency,"activity change, negative = cytotoxicity"
CC(=O)NC(c1ccco1)c1cc(Cl)c2cccnc2c1O (stereo not given),,-1.71% [at 57.5 µM] (inactive)
O=C(Nc1nc(-c2ccccc2)cs1)c1ccccc1NS(=O)(=O)c1ccc(F)cc1,3.16 µM (active),
O=c1c2c(nc3c(-c4cccc(Br)c4)c[nH]n13)CCCC2,10 µM (active),
CSc1cccc(NC(=O)c2ccc(CN3CCc4ccccc4C3)cc2)c1,,-27.3% [at 57.5 µM] (inactive)
COc1cc(/C=N/Nc2ccc(Cl)c(C(=O)O)c2)ccc1OC(=O)c1ccco1,,1.18% (inactive)
Cc1cc(Cl)ccc1-c1cc2nc(NCCCN(C)C)n(C)c(=O)c2s1,,-11.6% (inactive)
CN(c1ccc(OCC(=O)N2CCN(c3ccc(F)cc3)CC2)cc1)S(=O)(=O)c1cccs1,,11.3% (inactive)
c1ccc2c(c1)c1c(c3ccccc32)CN2CCCC2C1 (stereo not given),,-17.1% [at 57.5 µM] (inactive)
COc1ccc(CC(=O)Nc2nc(-c3ccc(OC)c(OC)c3)cs2)cc1OC,,-25.3% (inactive)
CC(=O)c1ccc(S(=O)(=O)N2CCN(CCOc3ccc(Br)cc3)CC2)cc1,,-20.8% (inactive)
CCCc1cc(NCc2ccccn2)n2nc(C)c(-c3ccccc3)c2n1,,-18.3% (inactive)
COc1cc(C#Cc2c(-c3cncn3C)n(C)c3ccc(-c4ccc(CN5CCOCC5)cc4)cc23)cc(OC)c1,,3.5% (inactive)
COc1ccc(CCNC2=C(Cl)C(=O)N(Cc3ccccc3)C2=O)cc1OC,,8.74% (inactive)
Cc1sc(NC(=O)c2cc(-c3ccc(Cl)cc3)nc3ccccc23)c(C(N)=O)c1C,8.91 µM (active),
CN(C)CCNC(=O)c1cccc(-c2cnc3c(NC=O)cc(/C=C/c4ccccc4)cn23)c1,28.2 µM (active),
O=C(N/N=C/c1ccccc1O)C1CCCC1,,-25.6% [at 57.5 µM] (inactive)
O=C(N/N=C/c1cc([N+](=O)[O-])ccc1O)c1ccc(COc2ccc3c(c2)CCC3)o1,11.2 µM (active),
CC(C)Cn1c(/C=N/Nc2nc3ccccc3[nH]2)nc2ccccc21,,15% [at 57.5 µM] (inactive)
O=C(Nc1ccc(Cl)cc1)Nc1ccc(N2CCCC2)c(S(=O)(=O)Nc2ccccc2Cl)c1,7.94 µM (active),
NNc1nc(N)c2c(n1)-c1ccccc1CC21CCCC1,,-20.6% [at 57.5 µM] (inactive)
O=[N+]([O-])c1cc(CN2CCN(c3ccccc3)CC2)c(O)c2ncccc12,11.2 µM (active),
O=C(N/N=C\c1ccc([N+](=O)[O-])s1)c1cncc(Br)c1,10 µM (active),
O=C(CN1c2cccc3cccc(c23)S1(=O)=O)NCc1ccc(Cl)cc1,,1.66% (inactive)
CCN(CC)S(=O)(=O)c1ccc(C)c(NC(=S)N2CCN(c3ccccn3)CC2)c1,,-19.9% [at 57.5 µM] (inactive)

SMILES,Potency,"activity change, negative = cytotoxicity"
Nn1cnnc1N/N=C/c1cc(Br)cc(Br)c1O,,9.75% (inactive)
Cc1nc2ccc(NC(=O)c3ccc(S(=O)(=O)N(C)c4ccccc4)cc3)cc2s1,,-14% (inactive)
Cc1ccc(NS(=O)(=O)c2cc3c4c(cccc4c2)C(=O)NC3=O)cc1C,,-14.4% (inactive)
COc1ccc(CC2C(=O)NC(C)C(=O)N(C)C3Cc4ccc(cc4)Oc4cc(ccc4O)CC(C(=O)NC(C)C(=O)NC(C)C(=O)N2C)N(C)C3=O)cc1 (stereo not given),0.316 µM (active),
CN1C/C(=C/c2cccnc2)C(=O)/C(=C/c2cccnc2)C1,,0.33% (inactive)
Nc1nc(NCCc2ccccc2)nc(NCc2ccccc2)c1[N+](=O)[O-],,-23.9% [at 57.5 µM] (inactive)
COc1cccc(CN2CCC2(C)C(=O)Nc2cccc3cccnc23)c1OC (stereo not given),,-16.4% (inactive)
Oc1c(C(Nc2cccc(C(F)(F)F)c2)c2ccncc2)ccc2cccnc12 (stereo not given),8.91 µM (active),
CCn1c2ccccc2c2cc(NC(=O)COC(=O)c3cc(S(=O)(=O)N4CCCCC4)ccc3Cl)ccc21,,12.4% (inactive)
COc1ccc(-c2c[n+]3c(n2-c2ccc(C)cc2)CCCCC3)cc1,12.6 µM (active),
Cn1c(/C=C/c2ccc(Cl)cc2Cl)c([N+](=O)[O-])c(=O)n(C)c1=O,10 µM (active),
CN(C)c1cc[n+](CC(=O)c2ccc(-c3ccccc3)cc2)cc1,,-28.5% (inactive)
Cc1ccnc(NC(c2ccccc2)c2ccc3cccnc3c2O)c1 (stereo not given),,-17.1% [at 57.5 µM] (inactive)
Cc1ccc(Nc2c(-c3ccccn3)nc3cccc(C)n23)cc1,3.98 µM (active),
Fc1ccc(Nc2nnc(C(F)(F)F)s2)cc1Cl,28.2 µM (active),
CC(C)C(=O)NC(c1cccc([N+](=O)[O-])c1)c1ccc2cccnc2c1O (stereo not given),3.16 µM (active),
CCCCNCCCOc1cccc(Cl)c1Cl,,-25.7% [at 57.5 µM] (inactive)
CCC(C)(C)c1ccc(OCCCC[n+]2ccc(C)cc2)c(C(C)(C)CC)c1,,-27.3% (inactive)
CCN(CC)CCNc1ccnc2cc(Cl)ccc12,,-21.7% (inactive)
O=C(Nc1ccc(Oc2ccc(NC(=O)Nc3ccc([N+](=O)[O-])cc3)cc2)cc1)Nc1ccc([N+](=O)[O-])cc1,10 µM (active),
CCOC(=O)N1CCN(Cc2cc(Cl)c3cccnc3c2O)CC1,,-27.9% (inactive)
NC(Cc1ccc(C(F)(F)F)cc1)c1csc(Nc2nccc(C(F)(F)F)n2)n1 (stereo not given),,-0.88% (inactive)
c1ccc(COc2ncnc3c2ncn3CCCN2CCN(Cc3cccc4ccccc34)CC2)cc1,25.1 µM (active),
Cc1nc2ccccc2c(=O)n1/N=C/c1c(O)ccc2oc3c(c12)CCCC3,,-28.7% [at 57.5 µM] (inactive)

SMILES,Potency,"activity change, negative = cytotoxicity"
C/[N+]([O-])=C\c1cccc(OCCN2CCN(c3ncc(C(F)(F)F)cc3Cl)CC2)c1,,6.84% (inactive)
S=C(Nc1ccccc1)Nc1ccc(OCc2ccc(Cl)cc2Cl)cc1,,-10% [at 57.5 µM] (inactive)
O=C(CSc1nnc(-c2ccccc2)o1)Nc1ccccc1F,,-8.41% (inactive)
CCOC(=O)Cn1cc(C(=O)c2ccco2)c2ccccc21,,0.882% (inactive)
CCCC(=O)Nc1ccc2nc(SCC(=O)N3CCCC3)sc2c1,,10.3% [at 57.5 µM] (inactive)
Cc1cc(C)n(-c2ccc(C(=O)N3CCN(S(=O)(=O)c4cccc(Br)c4)CC3)cc2)n1,,3.92% (inactive)
Cc1cc(C(=O)N/N=C/c2cc(Br)ccc2OC(=O)c2ccccc2)n[nH]1,,-6.81% (inactive)
O=C(c1ccc(Cn2c(=S)[nH]c3ccccc3c2=O)cc1)N1CCN(c2ccccn2)CC1,,-9.68% (inactive)
Cc1cc(N/N=C/c2ccc(O)cc2O)nc(-n2nc(C)cc2C)n1,10 µM (active),
COc1ccc(C(=O)Cn2c(C(=O)/C=C/c3ccccc3)nc3ccccc32)cc1,3.16 µM (active),
Cc1n(Cc2ccccc2)c2ccccc2[n+]1Cc1ccccc1,,-7.47% (inactive)
O=C(CN1C(=O)C2CCCCC2C1=O)Nc1nc(-c2ccccn2)cs1 (stereo not given),17.8 µM (active),
CCCCC(=O)NC(c1ccco1)c1cc(Cl)c2cccnc2c1O (stereo not given),,12.6% [at 57.5 µM] (inactive)
Cc1cc(Cl)c(C(=O)Nc2cccc(C(F)(F)F)c2)c(C)n1,,-12.7% [at 57.5 µM] (inactive)
CCc1ccc(OCC(=O)N/N=C(\C)c2ccc(O)cc2O)cc1,,-18.9% (inactive)
O=C(NCc1ccccc1C(F)(F)F)c1cccc2c1C(=O)c1ccc(N3CCC(N4CCCCC4)CC3)cc1S2(=O)=O,,-2.76% (inactive)
CCc1ccc(N(CC)C(=O)c2ccc3c(Cl)c4c(nc3c2)CCC4)cc1,,-27.5% (inactive)
C=CCn1cnc2c(c1=O)c1nc3ccccc3nc1n2/N=C/c1cc(OC)c(OC)c(OC)c1,11.2 µM (active),
CCN1CCN(c2cc(C(C)C)nc3c(-c4ccccc4)c(C)nn23)CC1,,-25.5% [at 57.5 µM] (inactive)
CCOC(=O)c1c(-n2cccc2)sc2c1CCCC2=O,,9.15% [at 57.5 µM] (inactive)
O=S(=O)(Nc1cccc2cccnc12)c1ccccc1,,-17.9% (inactive)
COc1ccc(C(=O)Nn2c(SCC(=O)c3ccccc3)nc3ccccc3c2=O)cc1,,-22.5% [at 57.5 µM] (inactive)
CCN(CC(=O)Nc1cccc(OC)c1)CC(=O)Nc1ccc(Br)c(C)c1,17.8 µM (active),
